Source: PubChem BioAssay (NCI)
The panel holds about 83,000 compounds, 20% with a hit somewhere; the sample as a whole holds those more often.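 Each cell line was grown in a 96-well plate and treated with one concentration of compound for 48 hours. Values below 10 were considered active.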 A number with no mark means an inactive call. Calls of active or inactive are those of the source.

Test system: OVCAR-3 ovarian
Test: NCI-60 one-dose screen, 48 h (100 = growth as untreated, 0 = no growth, -100 = all killed)
Settings: 10 µM unless noted

Compound	growth
O=C(Cn1c2ccccc2c2ccncc21)N/N=C/c1c[nH]c2ccccc12	18.3%
CC1(C)CC(=O)C2=C(C1)OC1=C(C(=O)CC(C)(C)C1)C2c1ccc(OCc2cn(-c3ccc(F)cc3F)nn2)cc1	95.3%
c1ccc2c(c1)Oc1cccnc1-n1nccc1-2	108%
NC(=NCCCOc1ccc(F)cc1)Nc1ccc(Cl)c(Cl)c1	73.3%
O=C1OC(N(Cc2ccc(Cl)cc2)c2ccccc2)c2ccccc21 (centres undefined)	104%
O=C(Nc1cccc([N+](=O)[O-])c1)Nc1cccc([N+](=O)[O-])c1	27.6%
CCOc1ccc(-n2c(-c3cc(OC)c(OC)c(OC)c3)nnc2-c2ccc(OC)cc2N)cc1	53.6%
CC(=O)CC/C=C(\C)[C@H](O)[C@H](C)C(=O)O[C@H]1C[C@H](C)C=C2C=C[C@@]3(C)O[C@@H](O)CC(=O)[C@]3(C)[C@H]21	-46.4% (active)
Cc1cccc[n+]1CCC[n+]1ccccc1C	112%
C#CC(=O)/C=C/CCCCCCC#CC(=O)CCC(=O)C#CCCCCCC/C=C/C(=O)C#C	7.03% (active)
COc1ccc2c(c1)OC(N)=C(C#N)C2c1ccc(F)cc1 (centres undefined)	16.9%
CC1=C2C(=C[C@@](C)(CO)[C@@H]2OC(=O)N(C)CCN(C)C(=O)OC(C)(C)C)C(=O)[C@](C)(O)C12CC2	3.63% (active)
COc1ccc2c(-c3ccc(F)cc3)c(C#N)c(=NC(C)=O)oc2c1	18.2%
CC(C)(C)OC(=O)NCc1cccc(N=C=S)c1	60.1%
